Reference: PubChem BioAssay (NCI)
The panel holds about 83,000 compounds, 20% with a hit somewhere; the sample as a whole holds those more often.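 Method: cells in 96-well plates; compound added at one concentration; 48 h incubation; percent growth measured; values under 10 scored active.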 Unmarked numbers belong to inactive results. Activity calls are given as the source filed them.

How the values were obtained:
Test in all cases: NCI-60 one-dose screen, 48 h (100 = growth as untreated, 0 = no growth, -100 = all killed)
Details in all cases: 10 µM unless noted
HCT-15 colon = system: HCT-15 colon
HT29 colon = system: HT29 colon
SNB-75 CNS = system: SNB-75 CNS
SNB-19 CNS = system: SNB-19 CNS
U251 CNS = system: U251 CNS
PC-3 prostate = system: PC-3 prostate
SK-MEL-5 melanoma = system: SK-MEL-5 melanoma
UACC-62 melanoma = system: UACC-62 melanoma
LOX IMVI melanoma = system: LOX IMVI melanoma
SK-MEL-28 melanoma = system: SK-MEL-28 melanoma
SK-MEL-2 melanoma = system: SK-MEL-2 melanoma
EKVX NSCLC = system: EKVX NSCLC
SN12C renal = system: SN12C renal
UO-31 renal = system: UO-31 renal
TK-10 renal = system: TK-10 renal
ACHN renal = system: ACHN renal
CAKI-1 renal = system: CAKI-1 renal
CCRF-CEM leukemia = system: CCRF-CEM leukemia
MOLT-4 leukemia = system: MOLT-4 leukemia

| Structure (SMILES) | growth (HCT-15 colon) | growth (HT29 colon) | growth (SNB-75 CNS) | growth (SNB-19 CNS) | growth (U251 CNS) | growth (PC-3 prostate) | growth (SK-MEL-5 melanoma) | growth (UACC-62 melanoma) | growth (LOX IMVI melanoma) | growth (SK-MEL-28 melanoma) | growth (SK-MEL-2 melanoma) | growth (EKVX NSCLC) | growth (SN12C renal) | growth (UO-31 renal) | growth (TK-10 renal) | growth (ACHN renal) | growth (CAKI-1 renal) | growth (CCRF-CEM leukemia) | growth (MOLT-4 leukemia) |
| --- | --- | --- | --- | --- | --- | --- | --- | --- | --- | --- | --- | --- | --- | --- | --- | --- | --- | --- | --- |
| CN(C)c1ccc(Nc2c3ccccc3nc3cc(NC(=O)CCN4CCCC4)ccc23)cc1 | -18.4% (active) | 1.99% (active) | -0.0133% (active) | -7.13% (active) | -48.6% (active) | -25.4% (active) | 0.523% (active) | 15.5% | -74.8% (active) | -34.7% (active) | 24% | 9.96% (active) | -7.36% (active) | -53.1% (active) | -12.7% (active) | 1.64% (active) | -47.6% (active) | -15% (active) | -8.89% (active) |
| CN(C)CCn1c2ccc(Br)cc2c2nc3ccccc3nc21 | 20.2% | 16.9% | 42.3% | 31.6% | 32.2% | 34% | 46.8% | 57.1% | 14.8% | 84.8% | 41.8% | 41.6% | 26.5% | 11% | 62.4% | 9.3% (active) | 13.8% | 28.4% | 13.7% |
| COc1ccc(NC(=O)c2cc(NCc3cc(O)ccc3O)ccc2O)cc1 | 97% | 89.7% | 101% | 90% | 91.1% | 64.1% | 92.6% | 94.6% | 94.3% | 98.5% | 89.3% | 100% | 85.8% | 65.8% | 118% | 97.4% | 107% | 28.5% | 65.2% |
| CCOC(=O)CSc1nc2ccccc2c(=O)n1Cc1ccc(S(N)(=O)=O)cc1 | 100% | 105% | 85.8% | 99.2% | 97.5% | 91.7% | 100% | 94.4% | 95.9% | 104% | 111% | 97.1% | 99.5% | 84.3% | 98.7% | 102% | 91.3% | 97.1% | 104% |
| Cc1cc2nc3c4ccc(Br)cc4n(CCN(C)C)c3nc2cc1C | 1.66% (active) | 5.01% (active) | 16.7% | 23.5% | 15.1% | 12.8% | 4.17% (active) | 13.1% | -52.6% (active) | 42.4% | 8.78% (active) | 22.7% | 16.7% | -30.3% (active) | 22.2% | -7.69% (active) | 0.198% (active) | 12.7% | 3.31% (active) |
| COc1cc2c(c(OC)c1OC)CCC(c1cccc(NC(=O)c3cccc(Br)c3)c1)O2 (stereo not given) | 87.7% | 87% | 86.8% | 94.5% | 93.5% | 76.1% | 88.2% | 70.1% | 92.4% | 90.9% | 103% | 84.6% | 87.6% | 79% | 91.8% | 94.2% | 91.5% | 88% | 74.3% |
| COc1cccc(-c2nc3occn3c2-c2ccnc(NCCNS(=O)(=O)c3ccc(C(F)(F)F)cc3)n2)c1 | 80% | 85.1% | 87% | 98% | 101% | 77.6% | 82.5% | 66.5% | 93.3% | 108% | 98.2% | 84.3% | 88.6% | 66.1% | 116% | 80.9% | 64.3% | 92.1% | 75.3% |
| CC(=O)Nc1ccc(-n2cnc3cc(-c4ccc(OCCN5CCCCC5)cc4)ccc32)cc1 | 43.6% | 2.12% (active) | 88.2% | 88% | 44% | 64.3% | 79% | 120% | 86.8% | 107% | 119% | 97.9% | 67.1% | 56.3% | 146% | 76.8% | 84.2% | 54.8% | 73.1% |
| O=C(NCCc1ccccc1)Nc1ccc2cc3ccc(NC(=O)NCCc4ccccc4)cc3nc2c1 | 97.1% | 31.4% | 17.1% | -31.8% (active) | -26.4% (active) | 19.3% | 60.9% | -51.2% (active) | -79.8% (active) | -29.4% (active) | 0.339% (active) | 71.9% | -40.1% (active) | 89.9% | 99.2% | 100% | 86.6% | 0.959% (active) | -46.4% (active) |
| N#Cc1c(NC(=O)NCc2ccccc2)sc2c1CCCCC2 | 15.2% | 9.68% (active) | 22.8% | 28.2% | 24.8% | 28.7% | 17.6% | 18.9% | 26.4% | 67.4% | 39.1% | 39.3% | 30.3% | 46.7% | 41.1% | 43.4% | 29.8% | 14.7% | 18% |
| Oc1ccc(C(c2ccc(O)cc2)c2ccc(Br)cn2)cc1 | 15.6% | 70.5% | -10.3% (active) | 66.9% | 86.9% | -17.1% (active) | 85.5% | 38.9% | -12.2% (active) | 109% | 31.6% | -37.1% (active) | 1.64% (active) | 53% | 4.53% (active) | 21% | 79.5% | 111% | 101% |
| N#CC1C(C#N)C2c3ccccc3C=CN2C1C(=O)c1ccc(Br)cc1 (stereo not given) | 95.9% | 86.8% | 90.5% | 91.2% | 100% | 94% | 90.8% | 98.4% | 92.2% | 102% | 98.3% | 93% | 88.6% | 99.2% | 111% | 90.3% | 89.8% | 99.2% | 102% |
| O=C(Cc1ccc(/C=C/C(=O)c2ncc[nH]2)cc1)Nc1ccc(Cl)cc1 | -25% (active) | 0.843% (active) | 25.3% | 4.9% (active) | -60.6% (active) | 39% | 52.5% | 41.2% | -37.1% (active) | 67.9% | 94.9% | 65.2% | 7.28% (active) | 2.84% (active) | 59.8% | 42.7% | 32.1% | -6.35% (active) | 5.1% (active) |
| Cc1cnc(C(=O)Nc2nc3ccc(S(=O)(=O)Nc4ccc(C5(C(F)(F)F)CC5)cc4)cc3[nH]2)cn1 | 20.6% | 9.04% (active) | -7.96% (active) | 30.1% | 21.8% | 18% | -3.91% (active) | 35.3% | 35.1% | 54.1% | 37.9% | 59.1% | 34.5% | 38.7% | 32.1% | 48.2% | 22.6% | 11.1% | 20% |
| CCOC(=O)Nc1ccc(-c2ccc3c(c2)NC(=O)/C3=C\c2ccc[nH]2)cc1 | 84.6% | 105% | 89% | 99.3% | 87.9% | 101% | 99.2% | 101% | 97.2% | 111% | 114% | 30.8% | 102% | 72.6% | 77% | 100% | 93.7% | 98.3% | 98.8% |
